# Laboratory results taken from PubChem BioAssay AID463173 (ICCB-Longwood Screening Facility, Harvard Medical School, 2010).
# The campaign covered roughly 52,000 compounds. About 1,700 (3.3%) were called active. The entries come from a sample that favours actives as a whole. Unmarked numbers belong to inactive results. No stated cut-off is given here; in the data, active means survival mostly below about 52% (no sharp cut-off); inactive means mostly above about 56%.
# Tested on: Wild type
# Assay: growth inhibition of S. aureus wild type versus tarO mutant, primary screen, teichoic acid synthesis inhibitors, RN4220, OD600 (AID 463173)
# Settings: S. aureus RN4220 wild type/DeltatarO growth, OD600, 18 h, stronger effect = lower value, screened at 18.75 µg/mL (by protocol)
row,SMILES,survival
1,CCOC(=O)c1cnc2cc(C(F)(F)F)ccc2c1N1CCN(c2cccc(Cl)c2)CC1,55%
2,COc1cc2c(cc1OC)C(COc1ccccc1OC)N(C(=O)c1ccccc1OC)CC2 (configuration not stated),73%
3,CCOc1ccccc1Nc1cc(-c2ccccc2)nc(C)n1,78%
4,CCC1CN(C(=O)N2CCC(C(=O)NCCCc3ccccc3)CC2)c2cc(C)ccc2O1 (configuration not stated),79%
5,O=C(NCc1ccc(Cl)cc1)C(=O)NCC(c1ccco1)S(=O)(=O)c1cccs1 (configuration not stated),76%
6,O=C(NC1CC(=O)N(c2ccc(Cl)cc2)C1)c1ccc(S(=O)(=O)N2CCCC2)cc1 (configuration not stated),127%
7,Cc1cc(C)cc(NCc2nnc3n2CCCCC3)c1,85%
8,Cc1ccc(C)c(CN2C(=O)C(O)(c3c[nH]c4ccccc34)c3ccccc32)c1 (configuration not stated),116%
9,Cc1ccc(CN2CCN(C3CCN(C(=O)OC(C)(C)C)CC3)C(=O)C2=O)cc1,124%
10,CCOc1ccc(C(=O)NCCc2sc(-c3ccc(F)cc3)nc2C)cc1,97%
11,COCCCNC(=O)c1c(C)nn(-c2ccc(F)cc2)c1-n1cccc1,77%
12,CCOC(=O)c1c(Nc2cccc(C(=O)OC)c2)nnc(-c2ccccc2)c1-c1ccccc1,19%
13,Cn1c(SCCC(=O)O)nnc1-c1ccncc1,105%
14,COc1ccc(C(=O)N2c3ccccc3C(C)(c3ccc(Cl)cc3)CC2(C)C)cc1 (configuration not stated),6% (active)
15,Nc1cccc2c1C(=O)N(CC(=O)O)C2=O,104%
16,COC(=O)c1c(NC(=O)Cc2coc3cc(C)ccc23)sc2c1CCC2,106%
17,O=C(CCn1ccc2cc(S(=O)(=O)N3CCCC3)ccc21)NCc1ccccc1Cl,14% (active)
18,Cc1cccc(C(=O)NCCc2nc3ccccc3n2CCC(C)C)c1,116%
19,Cc1cccc(NC(=O)c2ccc(F)c(S(=O)(=O)N3CCC4(CC3)OCCO4)c2)c1,71%
20,Cc1ccc(C)c(N2CCN(S(=O)(=O)c3cn(C)c(C)n3)CC2)c1,68%
21,Cc1cccc(C(=O)Nc2ccccc2OCc2cc(=O)n3c(C)csc3n2)c1,90%
22,Cc1cccc(C(=O)Nc2ccc(-c3nc4cc(C(C)C)ccc4o3)cc2)c1,47%
23,CCOc1ccc(CCNC(=O)Cn2ncc3c(=O)oc4ccc(C)cc4c32)cc1,80%

row,SMILES,survival
1,COc1ccccc1N1CCN(c2nc(-c3ccc(C)cc3)nc3ccccc23)CC1,72%
2,COc1cccc(N2CC(NC(=O)COc3ccc4ccccc4c3)CC2=O)c1 (configuration not stated),94%
3,Cc1ccc(NC(=O)N2CC3CCCN3c3ccccc32)cc1Cl (configuration not stated),83%
4,CCOc1ccc(C(=O)CSc2nnc3cc(C)c4ccccc4n23)cc1,85%
5,COc1cccc(CNC(=O)c2ccc3c(c2)N(Cc2ccc(F)cc2Cl)C(=O)c2ccccc2S3)c1,19%
6,CCc1cccc(CC)c1NC(=O)CN(C)S(=O)(=O)c1ccc2c(c1)n(C)c(=O)c(=O)n2C,81%
7,CCOC(=O)c1cnc2c(ccc3ccccc32)c1Nc1ccc(OCC)cc1,-2% (active)
8,CC1=C(C(=O)OCc2ccc(C)cc2)C(c2ccccc2F)CC(=O)N1 (configuration not stated),115%
9,CCOC(=O)c1c(NC(C)=O)c2c3c(sc2n1Cc1nc(-c2ccc(Cl)cc2)oc1C)CCCC3,81%
10,O=C(NCc1ccc(F)cc1Cl)c1ccc(CSCc2ccccc2Cl)o1,53%
11,CCOC(=O)/C(C#N)=C/c1ccc(-c2ccccc2)o1,81%
12,Cc1n[nH]c(C)c1N1C(=O)c2cccc3c(N4CCCCC4)ccc(c23)C1=O,116%
13,COc1ccc(-c2nc(N)n(C(C)=O)n2)cc1,107%
14,CNS(=O)(=O)c1cn(CC(=O)Nc2ccc(C)cc2C)cc1S(=O)(=O)NC,121%
15,COc1cc(NS(=O)(=O)c2cnc(N)nc2)cc(OC)c1,64%
16,COc1ccc(-c2noc(CN(C(=O)c3ccc(C)cc3C)C(C)C)n2)cc1,0% (active)
17,Cc1oc2ncnc(N3CCCCC3)c2c1C(=O)NCC1CCN(Cc2cccc(F)c2)CC1,-6% (active)
18,COc1ccc(CNCCNC(=O)c2cccs2)c(OC)c1OC,108%
19,Cc1cccc(C(=O)Nc2cccc(OCc3cc(=O)n4cccc(C)c4n3)c2)c1,76%
20,COc1ccc2c(c1)-c1nc(NC(=O)c3ccccc3F)sc1CC2,-1% (active)
21,Cc1ccccc1CN1C(=O)C(O)(c2c[nH]c3ccccc23)c2cc(Cl)ccc21 (configuration not stated),-11% (active)
22,Cc1ccc(Cl)cc1N1CCN(C(=O)CCCn2c(=O)[nH]c3ccc(Br)cc3c2=O)CC1,21%
23,CCOc1ccc(NC(=O)N2CCC(CN3CCCCCC3)CC2)cc1,111%

row,SMILES,survival
1,Cn1cc(S(=O)(=O)N2CCCC2)cc1C(=O)Nc1ccc(C(F)(F)F)cc1,109%
2,Cc1nn2c(=O)cc(COC(=O)c3ccc(NC(=O)c4ccc(C(C)(C)C)cc4)cc3)nc2s1,74%
3,COc1ccc(C)cc1NC(=O)C(=O)NCC1(c2ccccc2)CCCC1,94%
4,Cc1cc(C)nc(Nc2nc3ccccc3s2)n1,109%
5,Cc1ccc(C(=O)Nc2ccc3c(c2)N(C)C(=O)c2ccccc2S3)cc1F,72%
6,CCn1c2c(c(=O)n3ncc(C(=O)Nc4ccc(OC(F)(F)F)cc4)c13)CN(Cc1ccc(OC)cc1)CC2,83%
7,CCN(CC)C(=O)c1sc2c(c1C)c(=O)n(-c1ccc(Cl)c(Cl)c1)c(=O)n2Cc1cc(=O)n2ccccc2n1,118%
8,CCOc1ccc(-n2c(C)nc3cc(C(=O)NC4CCCC4)ccc32)cc1,67%
9,COc1ccccc1CNC(=O)Cn1cc2c(n1)-c1c(oc(C(=O)N3CCOCC3)c1C)CC2,84%
10,CCOC(=O)c1scc(-c2ccc(C)cc2)c1S(=O)(=O)Nc1cc(Cl)ccc1OC,-6% (active)
11,COc1ccccc1CNC(=O)CC(c1ccc(C)cc1)N1Cc2ccccc2C1=O (configuration not stated),60%
12,COc1ccc(C)cc1S(=O)(=O)Nc1cccc(-c2ccc(N3CCC(C)CC3)nn2)c1,-4% (active)
13,O=C(NCCc1ccc(Cl)cc1)C1COc2ccccc2C1 (configuration not stated),88%
14,COc1ccc(Cn2ccc3nc(C)c(C(=O)Nc4ccc(F)cc4)cc3c2=O)cc1,-3% (active)
15,CCc1nc2ccccc2n1CCCCOc1ccccc1C,24% (active)
16,CC(=O)N1CCc2c(sc3c2c(=O)n(-c2ccccc2)c(=O)n3CC(=O)c2ccc(F)cc2)C1,91%
17,Oc1c(C(c2ccccc2)N2CCC3(CC2)OCCO3)sc2nc(-c3ccco3)nn12 (configuration not stated),73%
18,COc1ccc(CCn2c(=O)[nH]c3cc(C(=O)N4CCN(c5ccccc5)CC4)ccc3c2=O)cc1OC,102%
19,COc1ccc(-c2nc3nc(C)cc(N4CCN(c5cccc(C(F)(F)F)c5)CC4)n3n2)cc1,88%
20,COc1ccc(NC(=O)Cc2ccc(NC(=O)N3CCCCc4ccccc43)cc2)c(OC)c1,60%
21,Cc1ccc(C)c(N(CC(=O)Nc2ccccc2)S(C)(=O)=O)c1,99%
22,Cc1ccc(NC(=O)c2cc(S(=O)(=O)NCCC3=CCCCC3)ccc2F)cc1C,-3% (active)
23,Cc1cccc(N(C)C(=O)Cn2cnc3nc4c(cc3c2=O)CCCC4)c1,-1% (active)

row,SMILES,survival
1,O=[N+]([O-])c1cc(-c2nc(-c3ccccn3)no2)ccc1NCc1ccccc1,73%
2,Cc1cccc(C)c1OCCCCn1c(C2CC(=O)N(c3ccc(F)cc3)C2)nc2ccccc21 (configuration not stated),34%
3,Cc1cccc(N2CCN(C(=O)c3cn(CC(C)C)c(=O)c4c3c3ccccc3n4C)CC2)c1C,89%
4,CN(C)c1ccc(CNC(=O)CCC(=O)N2Cc3ccccc3Oc3ncccc32)cc1,77%
5,O=C(CCn1cnc2ccccc2c1=O)NCc1ccccc1Cl,98%
6,CCC(=O)N1CCN(c2ccc(NC(=O)c3ccccc3)cc2)CC1,99%
7,O=C(O)CC(C(=O)O)c1cn(Cc2ccccc2)c2ccccc12 (configuration not stated),105%
8,CC1=CC(C)(C)Nc2ccc(OC(=O)c3ccco3)cc21,125%
9,COc1cccc(OC)c1Cn1nnc2c(=O)[nH]c(C3CCN(C(=O)c4ccccc4)CC3)nc21,76%
10,CCOC(=O)CSc1nc2c(sc3ccccc32)c(=O)n1CCO,-6% (active)
11,Cc1ccc(NC(=O)N2CCC(CN3CCC(C)CC3)CC2)cc1F,82%
12,CCc1ccc(C(=O)CC2(O)C(=O)N(CCc3ccccc3)c3ccc(Br)cc32)cc1 (configuration not stated),36%
13,O=C(Nc1ccccc1C(F)(F)F)C1CCN(c2nnc(-n3cccc3)s2)CC1,113%
14,CSc1ccc(CCNC(=O)CCc2c(C)nc3cc(-c4ccccc4)nn3c2C)cc1,86%
15,O=C(/C=C/c1ccco1)ON1C(=O)c2ccccc2C1=O,117%
16,CCN(CC)CCN(C(=O)c1ccco1)c1nc2ccc(Cl)cc2s1,87%
17,Cc1ccc(-c2nc3c(C)cccn3c2Nc2ccccc2C)s1,-2% (active)
18,Cc1oc2ncn(CC(C)C)c(=O)c2c1C(=O)N1CCN(c2ccc(F)cc2)CC1,57%
19,Cc1cccc(NC(=O)C(=O)NCCc2csc(-c3ccc(F)cc3)n2)c1C,75%
20,COCCCNC(=O)CCn1c(=O)c2ccccc2n(CC(=O)Nc2c(C)cc(C)cc2C)c1=O,84%
21,O=C1N(Cc2ccccc2Cl)c2ccccc2C1(O)c1c[nH]c2ccccc12 (configuration not stated),84%
22,Cc1ccc(C)c(N2CCN(C(=O)c3cc(C)nc4c3c(C)nn4-c3cccc(F)c3)CC2)c1,0% (active)
23,O=C(CCCn1c(=O)[nH]c2ccc(Br)cc2c1=O)N1CCN(c2cccc(Cl)c2)CC1,6% (active)
